# Data published in ChEMBL document CHEMBL1201862, “PubChem BioAssay data set” (2004).
# Hit rate of the full screen: of about 57,000 sequences, about 3,400 (6%) were called active. Cut-off read from the data, not from the text of the source: active = GI50 up to about 1.1 µM and inactive = higher. The list is a sample of the results. Potency and affinity values are given separately.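 Step 1: Grow cells in 96-well plates. Step 2: Expose to compound for 48 hours at 5 concentrations. Step 3: Interpolate endpoints linearly; if unreached, use highest concentration. Here, GI50 denotes the concentration required for 50% inhibition of growth.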
# Test system: UO-31
# Test: NCI tumour cell line growth inhibition, 48 h
row,Substance,GI50
1,"CISPLATIN, CHEMBL11359",3.36 µM
2,"[Bis(aminomethyl)dimethylsilane]tetrachloroplatinum(IV), CHEMBL2146190",9.93 µM
3,"[Bis(aminomethyl)ethylmethylsilane]tetrachloroplatinum(IV), CHEMBL2146192",7.48 µM
4,"[Bis(aminomethyl)tetramethylenesilane]dichloropaltinum(II), CHEMBL2146205",22.3 µM
5,"[Bis(aminomethyl)dimethylsilane]dichloroplatinum (II), CHEMBL2146201",55.2 µM
6,"[Bis(aminomethyl)pentamethylenesilane]tetrachloropaltinum(IV), CHEMBL2146204",0.731 µM
7,"[Bis(aminomethyl)diethylsilane]tetrachloroplatinum(IV), CHEMBL2146203",4.43 µM
8,"[Bis(aminomethyl)pentamethylenesilane]dichloropaltinum(II), CHEMBL2146202",3.21 µM
9,"mu-(1,7-nanodiamine-N,N')bis-(cis-aminedichloroplatimum (II)), CHEMBL2146215",44.8 µM
10,"cis-Bis[[(trimethylsilyl)methyl]amino]tetrachloroplatinum(IV), CHEMBL2146191",16.2 µM
11,"[Bis(aminomethyl)tetramethylenesilane]tetrachloropaltinum(IV), CHEMBL2146189",3.73 µM
